Results from the supplement of paper PMC10849652.
Targets with a hit are over-represented here; the source holds about 7,900 in all. About 0.6% of all pairs of compound and target were hits.

compound: c1cn2cc(-c3ccc4cn[nH]c4c3)nc(Nc3ccc(N4CCOCC4)cc3)c2n1 [entospletinib]; experiment: log2 fold change, soluble protein after heating vs DMSO (PISA); higher = thermal stabilisation; K562 cells, 10 uM, 30 min; active = over 0.2 and 3.5 SD of the protein, either way, in both replicates (recomputed)
Method in brief: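 K562 cells at 2×10^6 cells/mL were treated with 10 μM compound for 30 min. Aliquots were heated for 3 min across 48°C-58°C, pooled, and extracted in PBS with 0.5% NP-40 at 4°C; soluble protein was the supernatant after 21,000xg for 90 min. Soluble protein was quantified by TMTpro 16plex LC-MS/MS with channel sums equalised, and reported as log2 fold change in thermal stability against DMSO controls, with values from duplicates.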

Sequence of UniProt Q00536 (Q00536 whole entry, looked up): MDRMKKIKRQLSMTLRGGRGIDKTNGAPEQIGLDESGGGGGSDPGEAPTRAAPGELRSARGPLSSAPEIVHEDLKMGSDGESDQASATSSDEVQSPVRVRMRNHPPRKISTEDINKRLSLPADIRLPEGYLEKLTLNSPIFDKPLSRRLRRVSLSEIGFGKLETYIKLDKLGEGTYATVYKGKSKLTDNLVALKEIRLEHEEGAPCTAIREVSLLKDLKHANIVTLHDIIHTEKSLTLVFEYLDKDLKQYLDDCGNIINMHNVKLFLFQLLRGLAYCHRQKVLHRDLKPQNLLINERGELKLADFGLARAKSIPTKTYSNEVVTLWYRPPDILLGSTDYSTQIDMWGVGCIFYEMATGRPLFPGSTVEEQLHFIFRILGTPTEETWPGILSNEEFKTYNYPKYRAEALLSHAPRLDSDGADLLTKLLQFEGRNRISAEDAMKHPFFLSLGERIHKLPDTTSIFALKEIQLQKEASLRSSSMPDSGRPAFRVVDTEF
Sequence of UniProt Q9H9S4 (Q9H9S4 whole entry, looked up): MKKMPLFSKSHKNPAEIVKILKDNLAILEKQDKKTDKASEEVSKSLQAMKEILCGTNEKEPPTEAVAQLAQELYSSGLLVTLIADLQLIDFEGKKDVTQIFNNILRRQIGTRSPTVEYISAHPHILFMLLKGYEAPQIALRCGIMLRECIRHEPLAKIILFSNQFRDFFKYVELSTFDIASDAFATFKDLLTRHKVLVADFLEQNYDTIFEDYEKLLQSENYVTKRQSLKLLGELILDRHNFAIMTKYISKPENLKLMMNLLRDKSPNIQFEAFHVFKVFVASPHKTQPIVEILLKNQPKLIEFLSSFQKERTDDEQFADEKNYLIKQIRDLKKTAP
Sequence of UniProt Q13137 (Q13137 whole entry, looked up): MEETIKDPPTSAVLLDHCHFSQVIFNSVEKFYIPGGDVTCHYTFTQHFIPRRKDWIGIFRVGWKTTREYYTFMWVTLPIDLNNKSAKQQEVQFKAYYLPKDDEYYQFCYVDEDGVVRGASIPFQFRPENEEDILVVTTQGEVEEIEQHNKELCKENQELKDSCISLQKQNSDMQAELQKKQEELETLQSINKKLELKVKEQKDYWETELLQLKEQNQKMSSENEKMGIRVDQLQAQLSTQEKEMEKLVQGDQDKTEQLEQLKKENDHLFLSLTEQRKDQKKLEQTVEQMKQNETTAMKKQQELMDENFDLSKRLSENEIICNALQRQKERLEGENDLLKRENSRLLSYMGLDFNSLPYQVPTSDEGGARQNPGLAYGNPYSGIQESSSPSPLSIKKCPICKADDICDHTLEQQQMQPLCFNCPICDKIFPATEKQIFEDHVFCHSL
Sequence of UniProt P15954 (P15954 whole entry, looked up): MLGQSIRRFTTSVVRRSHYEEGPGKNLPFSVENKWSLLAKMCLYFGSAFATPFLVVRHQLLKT
Sequence of UniProt Q00535 (Q00535 whole entry, looked up): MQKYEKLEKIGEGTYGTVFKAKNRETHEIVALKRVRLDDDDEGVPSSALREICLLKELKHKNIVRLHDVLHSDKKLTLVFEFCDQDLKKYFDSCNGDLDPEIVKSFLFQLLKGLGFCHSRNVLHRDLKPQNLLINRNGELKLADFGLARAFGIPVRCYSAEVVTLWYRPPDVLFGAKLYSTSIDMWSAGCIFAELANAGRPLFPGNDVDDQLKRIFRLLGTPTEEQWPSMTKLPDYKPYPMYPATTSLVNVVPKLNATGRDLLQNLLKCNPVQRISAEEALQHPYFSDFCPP
Sequence of UniProt A8MTT3 (A8MTT3 whole entry, looked up): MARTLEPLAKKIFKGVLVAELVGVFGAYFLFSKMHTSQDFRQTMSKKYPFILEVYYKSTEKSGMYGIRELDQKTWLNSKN
Sequence of UniProt P51795 (P51795 whole entry, looked up): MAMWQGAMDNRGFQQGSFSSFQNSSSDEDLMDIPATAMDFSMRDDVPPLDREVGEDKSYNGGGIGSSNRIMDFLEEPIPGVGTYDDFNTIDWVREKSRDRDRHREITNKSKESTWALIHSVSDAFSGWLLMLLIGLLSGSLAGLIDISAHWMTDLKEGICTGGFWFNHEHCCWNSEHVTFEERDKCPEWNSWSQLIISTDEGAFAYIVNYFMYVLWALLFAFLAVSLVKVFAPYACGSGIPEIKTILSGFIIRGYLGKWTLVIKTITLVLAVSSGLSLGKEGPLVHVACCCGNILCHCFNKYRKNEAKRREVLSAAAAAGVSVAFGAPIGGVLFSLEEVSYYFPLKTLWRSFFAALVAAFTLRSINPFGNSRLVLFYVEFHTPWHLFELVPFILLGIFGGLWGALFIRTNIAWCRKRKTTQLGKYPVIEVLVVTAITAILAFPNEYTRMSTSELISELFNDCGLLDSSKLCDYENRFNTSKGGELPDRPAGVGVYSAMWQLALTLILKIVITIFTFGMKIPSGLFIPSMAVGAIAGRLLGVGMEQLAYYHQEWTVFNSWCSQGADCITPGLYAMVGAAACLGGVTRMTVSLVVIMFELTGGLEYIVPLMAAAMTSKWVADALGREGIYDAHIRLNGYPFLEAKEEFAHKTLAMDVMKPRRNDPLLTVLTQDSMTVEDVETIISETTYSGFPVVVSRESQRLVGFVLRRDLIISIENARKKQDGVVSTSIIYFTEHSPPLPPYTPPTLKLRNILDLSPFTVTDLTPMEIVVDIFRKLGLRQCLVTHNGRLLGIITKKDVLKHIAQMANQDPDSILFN
Sequence of UniProt P51946 (P51946 whole entry, looked up): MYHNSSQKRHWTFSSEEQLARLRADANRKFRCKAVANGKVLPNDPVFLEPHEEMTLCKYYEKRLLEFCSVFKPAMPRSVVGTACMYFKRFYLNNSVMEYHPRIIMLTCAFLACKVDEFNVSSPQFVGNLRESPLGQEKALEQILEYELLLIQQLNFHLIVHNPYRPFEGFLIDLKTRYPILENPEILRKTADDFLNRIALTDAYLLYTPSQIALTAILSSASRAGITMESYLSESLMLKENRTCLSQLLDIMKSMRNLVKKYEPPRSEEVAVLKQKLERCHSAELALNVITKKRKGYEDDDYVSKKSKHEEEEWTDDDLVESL
Sequence of UniProt Q9NYV4 (Q9NYV4 whole entry, looked up): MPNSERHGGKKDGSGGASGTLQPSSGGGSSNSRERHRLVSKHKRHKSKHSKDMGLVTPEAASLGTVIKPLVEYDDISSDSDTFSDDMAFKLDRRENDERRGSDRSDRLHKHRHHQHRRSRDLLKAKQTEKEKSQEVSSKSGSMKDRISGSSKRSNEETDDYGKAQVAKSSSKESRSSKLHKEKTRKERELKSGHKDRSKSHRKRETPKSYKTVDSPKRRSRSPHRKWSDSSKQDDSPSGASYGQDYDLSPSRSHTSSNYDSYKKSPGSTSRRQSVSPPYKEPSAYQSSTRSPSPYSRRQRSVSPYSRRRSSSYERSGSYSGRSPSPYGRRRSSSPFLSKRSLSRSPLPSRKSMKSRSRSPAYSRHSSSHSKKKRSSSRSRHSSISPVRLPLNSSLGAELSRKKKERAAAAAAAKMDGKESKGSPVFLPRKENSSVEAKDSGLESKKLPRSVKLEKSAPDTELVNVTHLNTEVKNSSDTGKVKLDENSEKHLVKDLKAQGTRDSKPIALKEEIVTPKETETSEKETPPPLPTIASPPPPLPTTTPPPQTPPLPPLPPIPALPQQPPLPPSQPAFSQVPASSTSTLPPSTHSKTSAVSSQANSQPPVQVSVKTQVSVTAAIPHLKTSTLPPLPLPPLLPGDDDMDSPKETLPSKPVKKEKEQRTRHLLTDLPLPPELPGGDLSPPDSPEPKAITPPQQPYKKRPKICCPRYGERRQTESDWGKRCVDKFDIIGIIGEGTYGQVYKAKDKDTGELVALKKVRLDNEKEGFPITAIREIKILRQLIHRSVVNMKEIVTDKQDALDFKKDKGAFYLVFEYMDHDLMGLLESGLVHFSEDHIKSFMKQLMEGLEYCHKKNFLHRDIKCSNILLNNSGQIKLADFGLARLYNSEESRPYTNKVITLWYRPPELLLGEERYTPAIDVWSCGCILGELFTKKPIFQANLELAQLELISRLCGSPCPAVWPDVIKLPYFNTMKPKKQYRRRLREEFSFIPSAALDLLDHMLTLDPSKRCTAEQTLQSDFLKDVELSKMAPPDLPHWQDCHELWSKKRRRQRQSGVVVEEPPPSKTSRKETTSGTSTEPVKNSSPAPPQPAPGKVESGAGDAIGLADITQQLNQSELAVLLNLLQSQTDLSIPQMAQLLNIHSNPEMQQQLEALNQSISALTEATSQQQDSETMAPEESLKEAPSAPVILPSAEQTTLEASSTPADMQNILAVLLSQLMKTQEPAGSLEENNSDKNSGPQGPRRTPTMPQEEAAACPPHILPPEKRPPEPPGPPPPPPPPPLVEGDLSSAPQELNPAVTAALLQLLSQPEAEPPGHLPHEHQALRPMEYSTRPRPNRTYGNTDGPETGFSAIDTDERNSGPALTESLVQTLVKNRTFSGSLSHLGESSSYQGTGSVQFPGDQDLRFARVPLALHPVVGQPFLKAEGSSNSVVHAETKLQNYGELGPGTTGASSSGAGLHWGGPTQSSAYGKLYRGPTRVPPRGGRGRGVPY
Sequence of UniProt Q8N668 (Q8N668 whole entry, looked up): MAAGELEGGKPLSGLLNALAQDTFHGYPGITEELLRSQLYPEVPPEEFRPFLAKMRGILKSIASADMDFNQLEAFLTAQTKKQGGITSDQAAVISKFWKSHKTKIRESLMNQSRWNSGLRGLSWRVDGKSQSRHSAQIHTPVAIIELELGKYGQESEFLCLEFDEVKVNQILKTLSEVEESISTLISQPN
Sequence of UniProt Q9NPF2 (Q9NPF2 whole entry, looked up): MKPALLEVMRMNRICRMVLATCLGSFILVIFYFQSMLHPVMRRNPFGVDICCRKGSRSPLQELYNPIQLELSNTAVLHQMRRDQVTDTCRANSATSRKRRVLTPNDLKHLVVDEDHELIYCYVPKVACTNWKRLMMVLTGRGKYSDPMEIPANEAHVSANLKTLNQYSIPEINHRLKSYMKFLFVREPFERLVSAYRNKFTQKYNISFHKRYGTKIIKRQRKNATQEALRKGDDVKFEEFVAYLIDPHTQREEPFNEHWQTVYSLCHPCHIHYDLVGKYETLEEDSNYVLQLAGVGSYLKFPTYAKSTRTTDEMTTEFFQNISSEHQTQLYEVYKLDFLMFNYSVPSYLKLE

log2 fold change, inactive:
CEMIP2 (UniProt Q9UHN6) 0.04
CAMKK2 (UniProt Q96RR4) 0.011
CDK4 (UniProt P11802) -0.069
CDK17 isoform 2 (UniProt Q00537) 0.067
CDK12 (UniProt Q9NYV4) 0.058
CERT isoform 3 (UniProt Q9Y5P4) 0.019
COMMD1 (UniProt Q8N668) -0.013
CLCN5 isoform 2 (UniProt P51795) -0.014
CS (UniProt O75390) 0.005
CALCOCO2 isoform 4 (UniProt Q13137) 0.005
CHAC2 (UniProt Q8WUX2) 0.323
COPS4 (UniProt Q9BT78) 0.003
CDK1 (UniProt P06493) -0.024
CDC37L1 (UniProt Q7L3B6) 0.042
CDK5 (UniProt Q00535) -0.022
COX7C (UniProt P15954) -0.074
CLPP (UniProt Q16740) 0.01
CLPX (UniProt O76031) -0.002
CNOT1 (UniProt A5YKK6) 0.014
CMTM3 (UniProt Q96MX0) 0.043
CHST11 (UniProt Q9NPF2) -0.1
CNOT7 (UniProt Q9UIV1) 0.122
CEBPZOS (UniProt A8MTT3) 0.203
CIT isoform 4 (UniProt O14578) -0.168
C15orf41 (UniProt Q9Y2V0) 0.032
CDC42SE1 (UniProt Q9NRR8) 0.141
CASP9 (UniProt P55211) -0.211
CCNH (UniProt P51946) -0.019
CHMP4C (UniProt Q96CF2) 0.036
CAB39L (UniProt Q9H9S4) 0.154
C9orf64 (UniProt Q5T6V5) 0.009
CRTC2 (UniProt Q53ET0) -0.038
COPS3 (UniProt Q9UNS2) 0.011
CDK2AP2 (UniProt O75956) 0.101
CPSF7 isoform 3 (UniProt Q8N684) -0.011
CPSF1 (UniProt Q10570) 0.037
CDK16 isoform 2 (UniProt Q00536) -0.022
